Test results taken from PubChem BioAssay (NCI).
This is part of a sample that, as a whole, favours compounds with a hit. Of some 79,000 tested, about 15% had one in any assay. Activity calls are given as the source filed them. Cut-off read from the data, not from the text of the source: active = growth inhibition above about 70%; inactive = the rest.

Assays:
[1] = NCI Yeast Anticancer Drug Screen. Data for the rad50 strain (AID 155);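 note: 0% = growth of vehicle-only cultures of the same strain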; conditions: S. cerevisiae rad50 strain growth inhibition, hits give high values
Method in brief: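 DNA repair mutant yeast, compound exposure, growth read-out; inhibition is taken relative to vehicle.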

[2] = NCI Yeast Anticancer Drug Screen. Data for the mec2-1 strain (AID 157); conditions: S. cerevisiae mec2-1 strain, hits give high values
Method in brief: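 Each compound was tested on mec2-1 yeast, a strain altered in DNA damage repair or cell cycle control. Growth inhibition is reported relative to vehicle.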

[3] = NCI Yeast Anticancer Drug Screen. Data for the sgs1 mgt1 strain (AID 161);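 note: 0% = growth of cultures given vehicle only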; conditions: S. cerevisiae sgs1 mgt1 strain, hits give high values
Method in brief: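 Genetically altered yeast, compound exposure, growth inhibition relative to vehicle.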

[4] = NCI Yeast Anticancer Drug Screen. Data for the cln2 rad14 strain (AID 165);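 note: 0% = growth equal to vehicle treated cultures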; conditions: S. cerevisiae cln2 rad14 strain, hits give high values
Method in brief: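 Test compounds were added to cln2 rad14 yeast cultures; inhibition of growth was then determined by comparison with vehicle treatment.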

[5] = NCI Yeast Anticancer Drug Screen. Data for the bub3 strain (AID 167); conditions: S. cerevisiae bub3 mutant strain, hits give high values
Method in brief: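 In this screen, a yeast mutant lacking normal mitotic checkpoint function is challenged with compound. Relative growth versus vehicle gives the inhibition value.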

[6] = NCI Yeast Anticancer Drug Screen. Data for the mlh1 rad18 strain (AID 175); conditions: S. cerevisiae mlh1 rad18 strain growth inhibition, hits give high values
Method in brief: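 Inhibition values reflect reduced growth of mutant yeast versus vehicle-treated controls following compound exposure; the mutations affect DNA damage repair.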

[7] = NCI Yeast Anticancer Drug Screen. Data for the wt2 strain (AID 169);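 note: 0% = growth of vehicle-treated yeast cultures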; conditions: S. cerevisiae wt2 strain growth inhibition, hits give high values
Method in brief: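 The panel's yeast strains carry defined changes in DNA repair or cell cycle genes. Each strain is grown with compound, and growth loss is scored relative to vehicle.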

[8] = NCI Yeast Anticancer Drug Screen. Data for the wt1 strain (AID 149);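 note: 0% = growth of vehicle-treated wt1 cultures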; conditions: S. cerevisiae wt1 strain (SPY 50644) growth inhibition, hits give high values
Method in brief: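 wt1 strain grown with compound or vehicle; inhibition taken from the growth difference.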

[9] = NCI Yeast Anticancer Drug Screen. Data for the mgt1 strain (AID 153); conditions: S. cerevisiae mgt1 mutant growth inhibition, hits give high values
Method in brief: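 In the mgt1 strain, test compounds were added and growth inhibition was determined relative to vehicle-treated controls.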

[10] = NCI Yeast Anticancer Drug Screen. Data for the rad14 strain (AID 159);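 note: 0% = growth of vehicle-treated control cultures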; conditions: S. cerevisiae rad14 strain growth inhibition, hits give high values
Method in brief: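 DNA repair-defective yeast, compound-exposed; % growth inhibition derived by comparison with vehicle-treated controls.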

[11] = NCI Yeast Anticancer Drug Screen. Data for the CLN2oe strain (AID 163);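 note: 0% = growth of vehicle-only control cultures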; conditions: S. cerevisiae CLN2oe strain, hits give high values
Method in brief: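 First, the altered yeast strain was treated with each compound; second, its growth was measured; finally, inhibition was derived by comparison with vehicle controls.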

[12] = NCI Yeast Anticancer Drug Screen. Data for the mlh1 strain (AID 171);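 note: 0% = growth of vehicle-treated control cultures of the same strain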; conditions: S. cerevisiae mlh1 strain growth inhibition, hits give high values
Method in brief: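 Inhibition values reflect reduced yeast growth in the presence of compound, referenced to vehicle controls, using a strain chosen for its alteration in DNA repair or cell cycle control.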

[13] = NCI Yeast Anticancer Drug Screen. Data for the sgs1 strain (AID 173);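 note: 0% = growth of vehicle-only control cultures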; conditions: S. cerevisiae sgs1 mutant, hits give high values
Method in brief: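 Vehicle-treated cultures served as reference for growth inhibition of a yeast strain altered in DNA damage repair or cell cycle control after compound exposure.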

[14] = NCI Yeast Anticancer Drug Screen. Data for the rad18 strain (AID 177); conditions: S. cerevisiae rad18 mutant growth inhibition, hits give high values
Method in brief: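 Steps: expose repair-mutant yeast to compound; measure growth; express as inhibition relative to vehicle control.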

[15] = at 5.0 µM (retest, dose inferred, filed as 0.5)
[16] = at 50.0 µM (retest, dose inferred, filed as 5.0)

Measured: growth inhibition

[Pt].c1ccc(P(CCP(c2ccccc2)c2ccccc2)CCP(c2ccccc2)c2ccccc2)cc1
active: [1]; at 33.0 µM 94% | [1]; [16] 90% | [1]; at 50.0 µM 79% | [1]; at 100.0 µM 93% | [2]; at 33.0 µM 94% | [2]; [16] 94% | [2]; at 50.0 µM 85.2% | [2]; at 100.0 µM 94% | [3]; [16] 90% | [3]; at 50.0 µM 82% | [4]; [16] 91% | [4]; at 50.0 µM 79.2% | [5]; at 33.0 µM 96% | [5]; [16] 91% | [5]; at 50.0 µM 75.7% | [5]; at 100.0 µM 95% | [6]; [16] 92% | [6]; at 50.0 µM 75.8%
inactive: [1]; at 1.2 µM -13% | [1]; at 3.7 µM 11% | [1]; [15] 22% | [1]; at 11.0 µM 23% | [2]; at 1.2 µM -27% | [2]; at 3.7 µM -14% | [2]; [15] -3% | [2]; at 11.0 µM 6% | [3]; [15] 8% | [4]; [15] 43% | [5]; at 1.2 µM 8% | [5]; at 3.7 µM 4% | [5]; [15] 4% | [5]; at 11.0 µM 26% | [6]; [15] 16%

N#Cc1ccc([Se]c2ccccc2)cc1
inactive: [2]; at 50.0 µM 54.1% | [3]; [15] -1% | [3]; [16] 67% | [4]; [15] 33% | [4]; at 50.0 µM 57% | [5]; [15] 40% | [7]; at 1.2 µM 10% | [7]; at 3.7 µM 13% | [7]; at 11.0 µM 6% | [7]; at 33.0 µM 28% | [7]; at 100.0 µM 63% | [6]; at 50.0 µM 56%
active: [1]; [15] 91% | [1]; [16] 96% | [1]; at 50.0 µM 73.9% | [2]; [15] 95% | [2]; [16] 96% | [3]; at 50.0 µM 72.3% | [4]; [16] 73% | [5]; [16] 84% | [5]; at 50.0 µM 77.9% | [6]; [15] 89% | [6]; [16] 97%

c1ccc(P(CC[As](c2ccccc2)c2ccccc2)CC[As](c2ccccc2)c2ccccc2)cc1
inactive: [3]; [15] 47% | [3]; [16] 47%
active: [1]; [15] 95% | [1]; [16] 95% | [1]; at 50.0 µM 89% | [2]; [15] 81% | [2]; [16] 81% | [2]; at 50.0 µM 90.8% | [3]; at 50.0 µM 88.5% | [4]; [15] 76% | [4]; [16] 76% | [4]; at 50.0 µM 89.3% | [5]; [15] 84% | [5]; [16] 84% | [5]; at 50.0 µM 90.8%

CC(=O)[O][Hg][c]1c(C)c(C)c(C)c(C)c1C
active: [1]; [15] 98% | [1]; [16] 97% | [1]; at 50.0 µM 87.5% | [2]; [15] 98% | [2]; [16] 97% | [2]; at 50.0 µM 90.1% | [3]; [15] 99% | [3]; [16] 98% | [3]; at 50.0 µM 90.7% | [4]; [15] 98% | [4]; [16] 98% | [4]; at 50.0 µM 89.8% | [5]; [15] 98% | [5]; [16] 97% | [5]; at 50.0 µM 88.5% | [6]; [15] 98% | [6]; [16] 96%

CCS(=O)(=O)[O][Sn]([CH2]C)([CH2]C)[O]S(=O)(=O)CC
active: [2]; [16] 85% | [2]; at 50.0 µM 77% | [5]; [16] 72% | [7]; at 100.0 µM 77% | [6]; [16] 87%
inactive: [8]; at 1.2 µM -47% | [8]; at 3.7 µM -43% | [8]; at 11.0 µM -39% | [8]; at 33.0 µM -25% | [8]; at 100.0 µM 61% | [9]; at 1.2 µM -3% | [9]; at 3.7 µM -1% | [9]; at 11.0 µM 1% | [9]; at 33.0 µM 18% | [9]; at 100.0 µM 61% | [1]; at 1.2 µM -4% | [1]; at 3.7 µM -19% | [1]; [15] 21% | [1]; at 11.0 µM 2% | [1]; at 33.0 µM -14% | [1]; [16] 68% | [1]; at 50.0 µM 48.5% | [1]; at 100.0 µM 56% | [2]; at 1.2 µM -5% | [2]; at 3.7 µM 3% | [2]; [15] 6% | [2]; at 11.0 µM 3% | [2]; at 33.0 µM 23% | [2]; at 100.0 µM 69% | [10]; at 1.2 µM -2% | [10]; at 3.7 µM 4% | [10]; at 11.0 µM 4% | [10]; at 33.0 µM 10% | [10]; at 100.0 µM 34% | [3]; [15] 15% | [3]; [16] 69% | [3]; at 50.0 µM 42.2% | [11]; at 1.2 µM -18% | [11]; at 3.7 µM -45% | [11]; at 11.0 µM -33% | [11]; at 33.0 µM -35% | [11]; at 100.0 µM 54% | [4]; [15] 2% | [4]; [16] 32% | [4]; at 50.0 µM 67% | [5]; at 1.2 µM -5% | [5]; at 3.7 µM -9% | [5]; [15] 1% | [5]; at 11.0 µM -8% | [5]; at 33.0 µM -1% | [5]; at 50.0 µM 55.7% | [5]; at 100.0 µM 55% | [7]; at 1.2 µM -32% | [7]; at 3.7 µM -21% | [7]; at 11.0 µM -26% | [7]; at 33.0 µM -4% | [12]; at 1.2 µM 1% | [12]; at 3.7 µM 5% | [12]; at 11.0 µM 16% | [12]; at 33.0 µM 28% | [12]; at 100.0 µM 52% | [13]; at 1.2 µM -4% | [13]; at 3.7 µM -9% | [13]; at 11.0 µM -3% | [13]; at 33.0 µM 7% | [13]; at 100.0 µM 51% | [6]; [15] 44% | [6]; at 50.0 µM 59.6% | [14]; at 1.2 µM -29% | [14]; at 3.7 µM -25% | [14]; at 11.0 µM -17% | [14]; at 33.0 µM -16% | [14]; at 100.0 µM 52%

C/C(=N\N=C(/[Se])N1CC2CCC(CC2)C1)c1ccccn1
inactive: [1]; [15] 62% | [2]; [15] 40% | [3]; [15] 53% | [4]; [15] 32% | [4]; [16] 65% | [5]; [15] 51% | [6]; [15] 64%
active: [1]; [16] 79% | [1]; at 50.0 µM 87.5% | [2]; [16] 80% | [2]; at 50.0 µM 90.2% | [3]; [16] 73% | [3]; at 50.0 µM 89.5% | [4]; at 50.0 µM 85.2% | [5]; [16] 81% | [5]; at 50.0 µM 90.3% | [6]; [16] 84%
